Our source for the growth values is PubChem BioAssay (NCI).

Several values for one entry are separate records, joined by “and”; a condition that tells them apart may be missing. Identical values can stand only once. About 83,000 compounds went through this panel and 20% of them were active in at least one assay; those are over-represented in the sample as a whole.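 Results are percent growth after 48 hours of single-concentration exposure. 100 means growth as in untreated cells, lower positive values show inhibition; negative values down to -100 show cell death.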 Values without a mark were called inactive. Activity calls are given as the source filed them. How the source made its calls: active means growth percent below 10; inactive means the rest.

The test deals with MDA-MB-468 breast. Nature of the test: NCI-60 one-dose screen, 48 h (100 = growth as untreated, 0 = no growth, -100 = all killed). Particulars: 10 µM unless noted.
`Cc1ccc(-c2c(-c3ccccc3)c(=O)oc3ccc(C)cc23)cc1`: the growth is 97.3%.
Consider `COc1cccc(-c2nc3sccn3c2-c2ccnc(NCCNS(=O)(=O)c3cccc(F)c3)c2)c1`, for which the growth was 25.6%.
Then `CCCCCCCCCCCCCCCCCC1=NCCN1CCO`, with 102%.
Then `O=C(C=C=Nc1ccccc1)C(=O)N=C=Cc1ccccc1`, with 22%; and `O=C(O)/C(=C/c1ccc(O)cc1)c1ccccc1`, with 96.9%; and `COc1ccc(CCN(C)CCCC(C#N)(c2ccc(OC)c(OC)c2)C(C)C)cc1OC` (centres undefined), with 97.9% and 89.5%.
For the molecule `CN(C)S(=O)(=O)Oc1ccc(-c2sc3cc(OS(=O)(=O)N(C)C)ccc3c2C(=O)c2ccc(OCCN3CCCCC3)cc2)cc1`, the growth was 61.7%.
Then `Clc1cccc(-c2cc(-c3ccc4c(c3)OCCO4)[nH]n2)c1`, with 6.54% [25 µM] (active); and `COc1nc2ccccc2cc1/C=[N+](\[O-])c1ccccc1`, with 88.6%.
Then `COc1cc(C(=O)OCCCCCCCCCCC[P+](c2ccccc2)(c2ccccc2)c2ccccc2)ccc1O`, with -27.7% (active); and `CC(=O)OCCC/C(=C\c1ccc2ccccc2c1)[N+](=O)[O-]`, with -55.4% (active); and `CC1=C(Cl)C(=O)c2cc(C)ccc2C1=O`, with 95.2%.
Then `O=C1CCCN1C(O)CCN(Cc1ccccc1)Cc1ccc(Cl)cc1` (centres undefined), with 113%; and `CCN1CCN(CCNc2nccc(-c3c(-c4ccc(F)c(OC)c4)nc4sccn34)n2)S1(=O)=O`, with 80.1%; and `CCCCc1ccc(NC(=O)N(CCCl)N=O)cc1`, with 91.4%.
Take `O=C(CSc1ccc2nnc(-c3cccc(F)c3)n2n1)Nc1ccc2c(c1)OCO2`: the growth is 23%.
For the molecule `O=[N+]([O-])c1ccc(Sc2ccncn2)c([N+](=O)[O-])c1`, the growth was 24%.
Then `O=S(=O)(NCCCNc1cc(-c2cn(-c3ccccc3)nc2-c2cccc(O)c2)ccn1)c1ccc(Cl)cc1`, with -15.9% (active); and `Cc1ccccc1OCC(O)COc1ccccc1C`, with 105%; and `CCOC(=O)c1c(Nc2ccccc2)nn2c(N)c(C#N)c(-c3ccc(F)cc3)nc12`, with 82.5%.
Take `O=C(c1ccccc1)N(C(=S)NCCc1ccc(Cl)cc1)c1ccc(Cl)cc1`: the growth was 16.7%.
With `Oc1ccc(/C=C/c2ccccc2)cc1`, the growth is 81.3%.
On to `COc1cnc2c(c1)C(=O)c1c-2n(CCCN2CCN(C)CC2)c(=O)c2cc(Cl)ccc12`, for which the growth was 54.2%.
Regarding `Cc1ccccc1CNc1ncnc2[nH]ncc12`, the growth is 87.7%.
